Measured values as given in PubChem BioAssay AID1159580 (chemical genetic matrix, 2015).
Out of some 5,500 compounds screened, about 2,000 (36%) were called active. Inconclusive results (about 18%) are left out. This is one part of the list. Unmarked numbers belong to inactive results. Cut-off read from the data, not from the text of the source: active = normalized growth mostly below about 0.91 (no sharp cut-off); inconclusive = no clear call, values can overlap the other calls; inactive = mostly above about 0.92.

Assay: chemical genetic growth profiling, strain panel (AID 1159580);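 note: tested at 20 µM; growth read once vehicle control cultures reached saturation at 30 °C; 1 = growth at the plate median or of vehicle wells; lower values mean less growth of the strain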
Details: S. cerevisiae deletion strains, growth OD

COc1cc(-c2oc3cc(O)ccc3c(=O)c2O)ccc1O
normalized growth (locus YAL021C, strain ccr4, hits give low values): 0.743 (active) | normalized growth (locus YAL026C, strain drs2, hits give low values): 0.873 (active) | normalized growth (locus YAL030W, strain snc1, hits give low values): 0.977 | normalized growth (locus YBL061C, strain skt5, hits give low values): 0.926 | normalized growth (locus YBR009C, strain hhf1, hits give low values): 0.925 | normalized growth (locus YBR023C, strain chs3, hits give low values): 0.861 (active) | normalized growth (locus YBR171W, strain sec66, hits give low values): 1 | normalized growth (locus YBR231C, strain swc5, hits give low values): 0.826 (active) | normalized growth (locus YBR279W, strain paf1, hits give low values): 0.853 (active) | normalized growth (locus YCL011C, strain gbp2, hits give low values): 0.942 | normalized growth (locus YCL016C, strain dcc1, hits give low values): 0.961 | normalized growth (locus YCL061C, strain MRC1, hits give low values): 0.993 | normalized growth (locus YCL069W, strain vba3, hits give low values): 0.987 | normalized growth (locus YCR088W, strain abp1, hits give low values): 1.02 | normalized growth (locus YDL005C, strain med2, hits give low values): 1.03 | normalized growth (locus YDL040C, strain nat1, hits give low values): 1.01 | normalized growth (locus YDR001C, strain nth1, hits give low values): 1.02 | normalized growth (locus YDR069C, strain doa4, hits give low values): 0.774 (active) | normalized growth (locus YDR137W, strain rgp1, hits give low values): 0.763 (active) | normalized growth (locus YDR159W, strain sac3, hits give low values): 1.06 | normalized growth (locus YDR195W, strain ref2): 1.18 [resistant] (active) | normalized growth (locus YDR297W, strain sur2, hits give low values): 0.958 | normalized growth (locus YDR334W, strain swr1, hits give low values): 0.887 (active) | normalized growth (locus YDR335W, strain msn5, hits give low values): 0.971 | normalized growth (locus YDR392W, strain spt3, hits give low values): 0.868 | normalized growth (locus YEL003W, strain gim4, hits give low values): 0.961 | normalized growth (locus YEL037C, strain rad23, hits give low values): 0.972 | normalized growth (locus YEL061C, strain CIN8 (second series), hits give low values): 1 | normalized growth (locus YER015W, strain faa2, hits give low values): 0.859 (active) | normalized growth (locus YER016W, strain bim1, hits give low values): 0.986 | normalized growth (locus YER111C, strain swi4, hits give low values): 0.979 | normalized growth (locus YER155C, strain BEM2 (second series), hits give low values): 0.977 | normalized growth (locus YFR010W, strain ubp6, hits give low values): 0.906 | normalized growth (locus YGL167C, strain pmr1, hits give low values): 0.995 | normalized growth (locus YGL173C, strain kem1, hits give low values): 0.86 (active) | normalized growth (locus YGL227W, strain vid30, hits give low values): 1.04 | normalized growth (locus YGL240W, strain doc1, hits give low values): 1.04 | normalized growth (locus YGL253W, strain hxk2, hits give low values): 0.833 (active) | normalized growth (locus YHR013C, strain ard1, hits give low values): 0.814 (active) | normalized growth (locus YHR027C, strain rpn1, hits give low values): 0.788 (active) | normalized growth (locus YHR142W, strain chs7, hits give low values): 0.827 (active) | normalized growth (locus YJL092W, strain hpr5, hits give low values): 1.01 | normalized growth (locus YJL095W, strain BCK1 (second series), hits give low values): 0.967 | normalized growth (locus YJL115W, strain asf1, hits give low values): 1.01 | normalized growth (locus YJL129C, strain trk1, hits give low values): 0.911 | normalized growth (locus YJL154C, strain vps35, hits give low values): 1 | normalized growth (locus YJL164C, strain tpk1, hits give low values): 0.829 (active) | normalized growth (locus YJL166W, strain qcr8, hits give low values): 0.895 (active) | normalized growth (locus YJL187C, strain SWE1, hits give low values): 0.885 (active) | normalized growth (locus YKL160W, strain elf1, hits give low values): 0.912 | normalized growth (locus YKR026C, strain gcn3, hits give low values): 1.02 | normalized growth (locus YKR091W, strain srl3, hits give low values): 1 | normalized growth (locus YLL001W, strain dnm1, hits give low values): 0.959 | normalized growth (locus YLL026W, hits give low values): 0.954 | normalized growth (locus YLL041C, strain sdh2, hits give low values): 0.994 | normalized growth (locus YLR027C, strain aat2, hits give low values): 0.902 (active) | normalized growth (locus YLR221C, strain rsa3, hits give low values): 0.899 (active) | normalized growth (locus YLR258W, strain gsy2, hits give low values): 0.935 | normalized growth (locus YLR262C, strain YPT6 (second series), hits give low values): 0.748 (active) | normalized growth (locus YLR320W, strain mms22, hits give low values): 0.9 | normalized growth (locus YLR342W, strain FKS1, hits give low values): 0.966 | normalized growth (locus YLR357W, strain rsc2, hits give low values): 0.8 (active) | normalized growth (locus YLR370C, strain arc18, hits give low values): 0.96 | normalized growth (locus YLR384C, strain iki3, hits give low values): 0.987 | normalized growth (locus YML120C, strain ndi1, hits give low values): 0.975 | normalized growth (locus YMR058W, strain fet3, hits give low values): 0.306 (active) | normalized growth (locus YMR125W, strain sto1, hits give low values): 1.11 | normalized growth (locus YMR129W, hits give low values): 0.998 | normalized growth (locus YMR205C, strain PFK2, hits give low values): 0.926 | normalized growth (locus YMR231W, strain pep5, hits give low values): 0.906 (active) | normalized growth (locus YNL071W, strain lat1, hits give low values): 0.96 | normalized growth (locus YNL209W, strain ssb2, hits give low values): 0.647 (active) | normalized growth (locus YNL248C, strain rpa49, hits give low values): 0.968 | normalized growth (locus YNL322C, strain KRE1 (second series), hits give low values): 1.03 | normalized growth (locus YNR049C, strain mso1, hits give low values): 1 | normalized growth (locus YOR001W, strain rrp6, hits give low values): 0.917 | normalized growth (locus YOR070C, strain gyp1, hits give low values): 0.873 (active) | normalized growth (locus YOR080W, strain dia2, hits give low values): 1 | normalized growth (locus YOR083W, strain WHI5, hits give low values): 0.85 (active) | normalized growth (locus YOR106W, strain vam3, hits give low values): 0.567 (active) | normalized growth (locus YOR265W, strain rbl2, hits give low values): 0.968 | normalized growth (locus YOR270C, strain vph1, hits give low values): 0.542 (active) | normalized growth (locus YOR290C, strain snf2, hits give low values): 0.888 | normalized growth (locus YPL051W, strain arl3, hits give low values): 0.744 (active) | normalized growth (locus YPL078C, strain atp4, hits give low values): 0.927 | normalized growth (locus YPL106C, strain sse1, hits give low values): 0.935 | normalized growth (locus YPL240C, strain hsp82, hits give low values): 0.972
